MEP2-GFP yeast: alters MEP2-GFP fluorescence in TOR pathway yeast screen; GFP response vs DMSO, % at 10 µM; 330,000 compounds, 0.51% hits; S. cerevisiae MEP2-GFP strain, flow cytometry GFP, 3 h; 100% = DMSO control level;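 active = GFP response versus DMSO above a set limit, roughly screen mean plus 3 SD, cut at about 180% in these data; inconclusive = fewer than 70 cells counted for a yeast strain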;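 also: median GFP fluorescence of the barcode-gated MEP2-GFP cells per well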
RPL19A TOR yeast: modulators of TOR pathway RPL19A-GFP in S. cerevisiae; S. cerevisiae RPL19A-GFP strain, flow cytometry, 3 h; stronger effect = lower value; percent response vs DMSO, % at 10 µM; 330,000 compounds, 0.3% hits; AID 2025;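 active = percent response vs DMSO below 50%; inconclusive = fewer than 70 events counted for the yeast strain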;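 also: median channel GFP fluorescence of the barcoded RPL19A-GFP strain; lower means less RPL19A-GFP as with rapamycin TOR inhibition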
AGP1 TOR yeast: yeast TOR pathway AGP1-GFP modulation | AID 2066 | S. cerevisiae AGP1-GFP multiplex flow cytometry, 3 h; GFP as percent of DMSO wells | 320,000 compounds, 0.02% hits | GFP response vs DMSO, % at 10 µM;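 active = GFP response relative to DMSO above a set limit, near screen average plus 3 SD, cut at about 150% in these data; inconclusive = fewer than 70 cells counted for the yeast strain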;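 also: median GFP channel fluorescence of the gated AGP1 strain per well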
CIT2 TOR yeast: yeast TOR pathway CIT2-GFP modulation; GFP response vs DMSO, % at 10 µM; S. cerevisiae CIT2-GFP strain, flow cytometry, 3 h; 100 means same as DMSO wells; 320,000 compounds, 0.065% hits;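 active = GFP response relative to DMSO above a set limit, near the screen mean plus 3 SD, cut at about 150% in these data; inconclusive = Fewer than 70 cells measured for a yeast strain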;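 also: ratio of well median GFP fluorescence to mean of DMSO wells on the plate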
LAP4 TOR yeast: modulators of TOR pathway LAP4-GFP in S. cerevisiae; 320,000 compounds, 0.34% hits; GFP response vs DMSO, % at 10 µM; S. cerevisiae LAP4-GFP multiplex, flow cytometry GFP, 3 h; median GFP as percent of DMSO wells; AID 2023;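 active = GFP response vs DMSO above a set limit, about the screen mean plus 3 SD, cut at about 150% in these data; inconclusive = under 70 cell events counted for the yeast strain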
VLA-4 inh: inhibition in a human VLA-4 binding assay; P13612; VLA-4 expressing cells, ligand binding flow cytometry; inhibition, % (about 7 µM as worked out from the volumes in the protocol); 330,000 compounds, 0.2% hits; AID 2557; in the data active = inhibition above about 50%
Target sequence (P13612 whole entry, looked up): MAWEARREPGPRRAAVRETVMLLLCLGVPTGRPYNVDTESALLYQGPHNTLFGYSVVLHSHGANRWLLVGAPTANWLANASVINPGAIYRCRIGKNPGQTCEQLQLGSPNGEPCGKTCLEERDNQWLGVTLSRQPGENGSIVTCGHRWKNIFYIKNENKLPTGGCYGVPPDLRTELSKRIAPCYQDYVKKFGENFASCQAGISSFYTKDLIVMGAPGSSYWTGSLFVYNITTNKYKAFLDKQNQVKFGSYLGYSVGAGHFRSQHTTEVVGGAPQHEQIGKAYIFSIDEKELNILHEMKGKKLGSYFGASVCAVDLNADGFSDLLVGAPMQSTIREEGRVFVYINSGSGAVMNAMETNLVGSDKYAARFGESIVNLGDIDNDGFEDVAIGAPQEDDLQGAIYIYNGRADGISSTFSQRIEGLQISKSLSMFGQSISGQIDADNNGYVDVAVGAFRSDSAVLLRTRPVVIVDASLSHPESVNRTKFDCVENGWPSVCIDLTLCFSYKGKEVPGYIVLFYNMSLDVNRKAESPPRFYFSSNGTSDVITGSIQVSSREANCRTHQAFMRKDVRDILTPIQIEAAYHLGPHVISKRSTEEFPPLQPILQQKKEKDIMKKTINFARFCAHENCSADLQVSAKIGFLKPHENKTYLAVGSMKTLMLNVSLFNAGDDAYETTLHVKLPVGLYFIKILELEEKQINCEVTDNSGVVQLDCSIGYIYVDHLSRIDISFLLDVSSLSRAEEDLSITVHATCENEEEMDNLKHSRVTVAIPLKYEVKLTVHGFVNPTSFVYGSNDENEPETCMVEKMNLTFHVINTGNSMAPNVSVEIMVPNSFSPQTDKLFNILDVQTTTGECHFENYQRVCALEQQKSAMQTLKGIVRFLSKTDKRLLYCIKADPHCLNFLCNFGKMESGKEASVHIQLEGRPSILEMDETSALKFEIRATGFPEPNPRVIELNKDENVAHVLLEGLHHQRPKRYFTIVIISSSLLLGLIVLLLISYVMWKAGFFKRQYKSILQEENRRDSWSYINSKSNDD
Each line names hits and unclear results; the compound was inactive in the other large screens; [ ] = remark or other dose. Hits are enriched below; roughly 1.1% of the tested compounds scored in any of these assays.

Cc1sc2ncn(CC(=O)NCC(=O)N3CCN(c4ccc(F)cc4)CC3)c(=O)c2c1C	none
CC1(C)Cc2c(sc(NC(=O)c3ccc(S(=O)(=O)N4CCCCCC4)cc3)c2C(N)=O)C(C)(C)N1	AGP1 TOR yeast inconclusive
O=C(Nc1ccccc1Cl)NC1(C(=O)N2CCCC2)CCCCC1	MEP2-GFP yeast 377[may fluoresce violet], RPL19A TOR yeast 32[may fluoresce violet], AGP1 TOR yeast inconclusive, CIT2 TOR yeast inconclusive
Nc1nnc(CSCc2ccccc2Cl)s1	none
Cc1ccccc1N(C(=O)CNC(=O)c1ccco1)C(C(=O)NC1CCCC1)c1ccncc1 (configuration not stated)	none
Cc1ccc(OCCC(=O)OCC(=O)NC2CCS(=O)(=O)C2)cc1 (configuration not stated)	none
CN(C(=O)CSc1nc(O)cc(=O)n1-c1ccccc1F)c1ccccc1	none (no result: CIT2 TOR yeast)
N=c1c(C(=O)NCC2CCCO2)cc2c(=O)n3ccccc3nc2n1C1CCCCC1 (configuration not stated)	RPL19A TOR yeast 45
CCC(C)[C@H](NC(=O)N1CC(=O)Nc2ccccc21)C(=O)N[C@@H](C(=O)O)c1ccccc1 (some centres not stated)	RPL19A TOR yeast 25[may fluoresce violet], AGP1 TOR yeast inconclusive, CIT2 TOR yeast inconclusive
O=S(=O)(c1ccc(N2CCC(c3ccc(Cl)cc3)=N2)cc1)N(CCO)CCO	MEP2-GFP yeast 230.5[may fluoresce violet], CIT2 TOR yeast inconclusive
O=C(COC(=O)/C=C/c1ccccc1[N+](=O)[O-])NCC(F)(F)F	none
O=C1Nc2ccc(Br)cc2C1=C1CCCCC1	none
CC1(C)C2CCC1(CS(=O)(=O)Nc1ccccc1)C(=O)C2 (configuration not stated)	none
O=C(Nc1ccccc1C(=O)N1CCN(Cc2ccccc2)CC1)c1ccccc1	none
COc1ccc2c(c1)C=Cc1ccccc1O2	LAP4 TOR yeast 150.1
CCOc1ccc(NS(=O)(=O)c2ccc(C(=O)NCC(c3ccc(OC)cc3)N3CCOCC3)cc2)cc1 (configuration not stated)	none
Cc1ccc(-c2c(C(=O)O)c(C(=O)O)c3n2CCC3)cc1	none
N=c1c(C(=O)NC2CCCC2)cc2c(=O)n3ccccc3nc2n1CCN1CCOCC1	MEP2-GFP yeast 216.1[may fluoresce violet], RPL19A TOR yeast 37.0[may fluoresce violet], AGP1 TOR yeast inconclusive, CIT2 TOR yeast inconclusive
CCCn1c(=N)c(S(=O)(=O)c2ccccc2)cc2c(=O)n3cccc(C)c3nc21	none
Cc1ccc(C)n1-c1nnc(N2CCC(C(=O)NCCCN3CCN(C)CC3)CC2)s1	none
CC1C/C(=C/c2ccncc2)C(=O)/C(=C/c2ccncc2)C1 (configuration not stated)	MEP2-GFP yeast 389[may fluoresce violet], RPL19A TOR yeast 38[may fluoresce violet], CIT2 TOR yeast inconclusive
CC(=O)N(C)c1ccc(NCc2cc(=O)oc3cc(C)c(O)cc23)cc1	none
O=C(C[n+]1cc(Br)cc2ccccc21)c1ccc(Br)cc1	none
CC1(C)CC(=O)C([N+](=O)[O-])=C(NCCCC(=O)O)C1	MEP2-GFP yeast 709[may fluoresce violet], RPL19A TOR yeast 26[may fluoresce violet], AGP1 TOR yeast inconclusive, CIT2 TOR yeast inconclusive
COc1cc2c(C(=O)N3CCN(C4CCCCC4)CC3)cn(CC(C)C)c(=O)c2cc1OC	MEP2-GFP yeast 201.0[may fluoresce violet], RPL19A TOR yeast 48.8[may fluoresce violet], CIT2 TOR yeast inconclusive
O=C(CCC(=O)N1CCSc2ccccc21)NCCc1ccccc1	none
C=CCn1c(=N)c(C(=O)NCCCOC)cc2c(=O)n3cccc(C)c3nc21	RPL19A TOR yeast 34[may fluoresce violet], CIT2 TOR yeast inconclusive (no result: AGP1 TOR yeast)
Cc1ccc(CNC(=O)c2ccc([N+](=O)[O-])o2)cc1	none
CCC(CC)c1nc(C(N)=O)c2[nH]c(=O)n(-c3ccc(OC)c(OC)c3)c2n1	MEP2-GFP yeast 601[may fluoresce violet], RPL19A TOR yeast 47[may fluoresce violet], AGP1 TOR yeast inconclusive, CIT2 TOR yeast inconclusive
CN(C(=O)CSc1nc(O)cc(=O)n1C1CCCC1)c1ccccc1	MEP2-GFP yeast 270[may fluoresce violet], CIT2 TOR yeast inconclusive
CCCCc1nc(C(N)=O)c2[nH]c(=O)n(-c3ccc(OC)cc3OC)c2n1	MEP2-GFP yeast 289[may fluoresce violet], RPL19A TOR yeast 43[may fluoresce violet], AGP1 TOR yeast inconclusive, CIT2 TOR yeast inconclusive
Cc1ccc(C)c(OCc2cc(C(=O)N3CCN(c4ccccc4C)CC3C)no2)c1 (configuration not stated)	none
Cc1cccn2c(=O)c3cc(C(=O)NCC4CCCO4)c(=N)n(C4CCCC4)c3nc12 (configuration not stated)	MEP2-GFP yeast inconclusive, RPL19A TOR yeast 24[may fluoresce violet], AGP1 TOR yeast inconclusive, CIT2 TOR yeast inconclusive
CC(NCCS(=O)(=O)c1ccc(Cl)cc1)c1cccc(Cl)c1 (configuration not stated)	MEP2-GFP yeast 208
O=C(CSc1n[nH]c(=O)n1Cc1ccccc1)Nc1ccc(F)c(F)c1F	MEP2-GFP yeast 780[may fluoresce violet], RPL19A TOR yeast 47[may fluoresce violet], CIT2 TOR yeast inconclusive
COc1ccc2[nH]c3ccccc3c2c1	none
CCc1nc(C(N)=O)c2[nH]c(=O)n(-c3ccc(OC)cc3OC)c2n1	MEP2-GFP yeast 339[may fluoresce violet], RPL19A TOR yeast 43[may fluoresce violet], AGP1 TOR yeast inconclusive, CIT2 TOR yeast inconclusive
CCCCc1nc(C(N)=O)c2[nH]c(=O)n(-c3ccc(OC)c(OC)c3)c2n1	none
COc1ccccc1NC(=O)c1ccc([N+](=O)[O-])o1	LAP4 TOR yeast 159
Cc1nc(NC(=O)COC(=O)C(C)NC(=O)c2ccccc2)c(Cl)cc1Cl (configuration not stated)	none
COc1ccc(CC(=O)Oc2ccccc2C)cc1	MEP2-GFP yeast 191.0
NC(=O)C1CCN(c2cc(N3CCOCC3)ccc2[N+](=O)[O-])CC1	none
Cc1cccc(OCC(=O)NNC(=O)c2ccc3nc[nH]c3c2)c1	none
O=C(NCCc1ccccc1)C1CCC(Cn2c(=O)c3ccccc3n(Cc3cccc(Cl)c3)c2=O)CC1 (configuration not stated)	RPL19A TOR yeast 36.4[may fluoresce violet], CIT2 TOR yeast inconclusive
COc1cccc(-c2nn3c(-c4ccco4)nnc3s2)c1	MEP2-GFP yeast inconclusive, RPL19A TOR yeast 17.3[may fluoresce violet], AGP1 TOR yeast inconclusive, CIT2 TOR yeast inconclusive, LAP4 TOR yeast inconclusive
CCOc1ccccc1C(=O)N1c2ccccc2Sc2ccccc21	MEP2-GFP yeast 233[may fluoresce violet], CIT2 TOR yeast inconclusive (no result: RPL19A TOR yeast)
CCOC(CNC(=O)CN1C(=O)COc2ccc(S(=O)(=O)N3CCCC3)cc21)OCC	none
COC(=O)c1ccc(C)c(NC(=O)CCCN2C(=O)NC(C)(C)C2=O)c1	none
Cc1cccn2c(=O)c3cc(C(=O)NCCN4CCOCC4)c(=N)n(CCCN4CCOCC4)c3nc12	MEP2-GFP yeast 224[may fluoresce violet], CIT2 TOR yeast inconclusive
COc1ccc(N2CCN(CCNC(=O)Nc3ccc(Cl)cc3)CC2)cc1	none
Cc1ccc(N2C(=O)CCC(C(=O)O)C2c2cccs2)cc1 (configuration not stated)	none
O=S(=O)(c1ccc(Oc2ccc(S(=O)(=O)N(CCO)CCO)cc2)cc1)N(CCO)CCO	none
O=C(N/C(=C\c1ccc(F)cc1)C(=O)N1CCOCC1)c1ccccc1	none
COc1cc(CCCN2CCNC[C@@H]2c2ccccc2)cc(OC)c1OC	none
COCC(=O)Nc1sc2c(c1C(=O)OC)CCCC2	none

Bioassay records deposited in PubChem BioAssay by NMMLSC.
